Results on nine molecules are retold here after PubChem BioAssay (Tox21).

Molecules are shown by their SMILES. Values without a mark were called inactive. Results filed as inconclusive are left out. Calls of active or inactive are those of the source. Unless noted, the call rests on the fitted dose curve; in most records, active means well fitted curve in the direction sought with a large enough effect in the repeat runs; inconclusive means weak or mixed curves; inactive means no such curve, though single readings can be large; an effect the other way counts as inactive or inconclusive.

Test [1] can be described thus: qHTS assay to test for compound auto fluorescence at 535 nm (green) in HEK293 cells (AID 720680). A general note: Quantitative high-throughput screening tests each substance at several concentrations.
The nature of test [2]: qHTS assay to test for compound auto fluorescence at 460 nm (blue) in HEK293 cell free culture (AID 720681). An outline of the steps: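 Compounds were added to cell-free DMEM with 10% FBS and fluorescence read directly. The blue channel used 405 nm excitation and 460 nm emission, with triamterene as the reference fluorophore.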
Test [3] in a line: qHTS assay to test for compound auto fluorescence at 535 nm (green) in HEK293 cell free culture (AID 720682). Put shortly: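 Steps: dispense DMEM/10% FBS into empty wells; pin in compound or DMSO; measure fluorescence at 485/535 nm. Values are fluorescein equivalents.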
Test [4] is described as follows: qHTS assay to test for compound auto fluorescence at 590 nm (red) in HEK293 cell free culture (AID 720683). An outline of the steps:
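Cell-free wells of DMEM with 10% FBS received compound, and intrinsic fluorescence was read at excitation/emission 540/590 nm. Values expressed as equivalence to Rose Bengal sodium.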

Test [5] is described as follows: qHTS assay to test for compound auto fluorescence at 590 nm (red) in HepG2 cell free culture (AID 720684). Put shortly:
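Compound was pinned into wells holding MEM with 10% FBS and no cells, and red fluorescence was read at Ex/Em 540/590 nm. Signal is expressed as auto fluorescence equivalency relative to Rose Bengal sodium.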

A short description of test [6]: qHTS assay to test for compound auto fluorescence at 460 nm (blue) in HepG2 cell free culture (AID 720685). An outline of the steps: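 Compound (23 nL) or DMSO pinned into cell-free MEM with 10% FBS; blue fluorescence read at 405/460 nm excitation/emission, expressed as auto-fluorescence equivalency to triamterene.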
Test [7] can be described thus: qHTS assay to test for compound auto fluorescence at 535 nm (green) in HepG2 cell free culture (AID 720686).
A short description of test [8]: qHTS assay to test for compound auto fluorescence at 460 nm (blue) in HepG2 cells (AID 720687). An outline of the steps: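 HepG2 cells in MEM with 10% FBS, attached overnight at 37 C, were exposed to compound or DMSO for 1 hr at 37 C, 5% CO2. Blue fluorescence was read at 405/460 nm, with triamterene as reference fluorophore.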
Test [9] in a line: qHTS assay for identifying genotoxic compounds that show differential cytotoxicity against isogenic chicken DT40 cell lines with known DNA damage response pathways - wild type cell line (AID 743012). Further: nearly all actives have a fitted effect of over 60% in size. Further: potency means the concentration at half of the fitted maximal effect. An outline of the steps: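 Wild-type DT40 cells (300/well) exposed to compounds for 40 hours at 37 C/5% CO2. Viability read by CellTiter-Glo luminescence after 30 min at room temperature.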

Test [10] can be described thus: qHTS assay for identifying genotoxic compounds that show differential cytotoxicity against isogenic chicken DT40 cell lines with known DNA damage response pathways - Rev3 mutant cell line (AID 743014). Further: nearly all actives have a fitted effect of over 55% in size. Further: potency means the concentration at half of the fitted maximal effect.
Test [11] can be described thus: qHTS assay for identifying genotoxic compounds that show differential cytotoxicity against isogenic chicken DT40 cell lines with known DNA damage response pathways - Rad54/Ku70 mutant cell line (AID 743015). Further: nearly all actives have a fitted effect of over 60% in size. Further: potency means the concentration at half of the fitted maximal effect.
A short description of test [12]: qHTS assay to identify small molecule antagonists of the androgen receptor (AR) signaling pathway - cell viability counter screen (AID 743033; further: nearly all actives have a fitted effect of over 45% in size; further: potency means the concentration at half of the fitted maximal effect).
Test [13] in a line: qHTS assay to identify small molecule antagonists of the androgen receptor (AR) signaling pathway using the MDA cell line - cell viability counter screen (AID 743041; further: nearly all actives have a fitted effect of over 45% in size). Put shortly:
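MDA-kb2 AR-luc cells (MMTV-luciferase, AR/GR responsive) treated with compounds plus R1881 agonist for 16 h at 37C. CellTiter-Fluor added at 15.5 h; fluorescence read after 30 min in the same wells.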

The target of test [14] is Glucocorticoid receptor (Homo sapiens) (UniProt P04150). Kind of test: qHTS assay to identify small molecule antagonists of the glucocorticoid receptor (GR) signaling pathway (AID 720692; active means well fitted inhibition curve with a large enough effect in the signal ratio in the repeat runs, not every such curve was filed as active; the % refers to the signal ratio; further: potency means the concentration at half of the fitted maximal effect). An outline of the steps:
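GR-bla HeLa cells carrying a GRE-driven beta-lactamase reporter received compound after 4 h plating, then dexamethasone (5 nM final). After 18 h at 37C, the FRET substrate was loaded for 2 h at room temperature and fluorescence read.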

The target is the same in test [15]. Kind of test: qHTS assay to identify small molecule agonists of the glucocorticoid receptor (GR) signaling pathway (AID 720691; active means well fitted activation curve with a large enough effect in the signal ratio in the repeat runs, not every such curve was filed as active; the % refers to the signal ratio). Put shortly:
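GR-bla HeLa cells carrying a GRE-driven beta-lactamase reporter, exposed to compounds for 18 h at 37 C. Reporter activation read as fluorescence after 2 h with LiveBLAzer B/G FRET substrate at room temperature.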

Test [16] is described as follows: qHTS assay to identify small molecule antagonists of the glucocorticoid receptor (GR) signaling pathway - cell viability counter screen (AID 720693). Further: nearly all actives have a fitted effect of over 55% in size.
The target in test [17] is Androgen receptor (Homo sapiens) (UniProt P10275). Kind of test: qHTS assay to identify small molecule agonists of the androgen receptor (AR) signaling pathway using the MDA cell line (AID 743040; further: nearly all actives have a fitted effect of over 20% in size). Put shortly:
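MDA-kb2 breast carcinoma cells carrying MMTV-luciferase (responsive to AR and GR), plated 5 h then treated 16 h with compounds at 37C, 0% CO2. Read-out was ONE-Glo luminescence after 30 min at room temperature.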

The target is the same in test [18]. Kind of test: qHTS assay to identify small molecule antagonists of the androgen receptor (AR) signaling pathway using the MDA cell line (AID 743042; further: nearly all actives have a fitted effect of over 55% in size; further: potency means the concentration at half of the fitted maximal effect). Put shortly:
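MDA-kb2 breast carcinoma cells carrying MMTV-luciferase (AR/GR responsive) were co-treated with compounds and the agonist R1881 for 16 h at 37C. Inhibition read as ONE-Glo luminescence; CellTiter-Fluor fluorescence measured in parallel for cytotoxicity.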

The target is the same in test [19]. Kind of test: qHTS assay to identify small molecule antagonists of the androgen receptor (AR) signaling pathway (AID 743035; active means well fitted inhibition curve with a large enough effect in the signal ratio in the repeat runs, not every such curve was filed as active; the % refers to the signal ratio). An outline of the steps:
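HEK293 cells stably carrying UAS-beta-lactamase reporter, 2,000/well, given compounds plus R1881 agonist and incubated 16 h at 37C. LiveBLAzer B/G FRET substrate then added for 2 h at room temperature before fluorescence reading.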
On the % scale 0 is the no-effect control and ±100 the full control effect.

Chain of Glucocorticoid receptor (Homo sapiens) (P04150 whole entry, looked up): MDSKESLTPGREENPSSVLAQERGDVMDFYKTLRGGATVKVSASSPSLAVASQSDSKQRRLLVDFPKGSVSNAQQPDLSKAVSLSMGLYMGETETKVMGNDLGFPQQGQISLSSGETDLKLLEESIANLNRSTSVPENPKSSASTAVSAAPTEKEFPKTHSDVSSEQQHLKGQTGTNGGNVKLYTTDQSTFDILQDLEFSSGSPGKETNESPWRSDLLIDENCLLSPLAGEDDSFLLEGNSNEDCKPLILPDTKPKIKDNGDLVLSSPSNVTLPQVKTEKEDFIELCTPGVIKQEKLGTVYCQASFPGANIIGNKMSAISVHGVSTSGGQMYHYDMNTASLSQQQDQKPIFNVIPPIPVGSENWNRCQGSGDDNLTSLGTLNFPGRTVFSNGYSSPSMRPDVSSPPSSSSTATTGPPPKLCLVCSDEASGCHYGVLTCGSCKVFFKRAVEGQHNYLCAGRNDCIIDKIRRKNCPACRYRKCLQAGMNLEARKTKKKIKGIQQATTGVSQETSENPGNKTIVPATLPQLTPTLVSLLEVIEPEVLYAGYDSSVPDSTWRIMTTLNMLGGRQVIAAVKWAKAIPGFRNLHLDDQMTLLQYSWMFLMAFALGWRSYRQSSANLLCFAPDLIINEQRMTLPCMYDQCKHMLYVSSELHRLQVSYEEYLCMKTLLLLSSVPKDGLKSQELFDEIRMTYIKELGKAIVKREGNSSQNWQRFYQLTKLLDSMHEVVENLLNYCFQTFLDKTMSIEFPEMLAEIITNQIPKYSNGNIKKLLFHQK
Chain of Androgen receptor (Homo sapiens) (P10275 whole entry, looked up): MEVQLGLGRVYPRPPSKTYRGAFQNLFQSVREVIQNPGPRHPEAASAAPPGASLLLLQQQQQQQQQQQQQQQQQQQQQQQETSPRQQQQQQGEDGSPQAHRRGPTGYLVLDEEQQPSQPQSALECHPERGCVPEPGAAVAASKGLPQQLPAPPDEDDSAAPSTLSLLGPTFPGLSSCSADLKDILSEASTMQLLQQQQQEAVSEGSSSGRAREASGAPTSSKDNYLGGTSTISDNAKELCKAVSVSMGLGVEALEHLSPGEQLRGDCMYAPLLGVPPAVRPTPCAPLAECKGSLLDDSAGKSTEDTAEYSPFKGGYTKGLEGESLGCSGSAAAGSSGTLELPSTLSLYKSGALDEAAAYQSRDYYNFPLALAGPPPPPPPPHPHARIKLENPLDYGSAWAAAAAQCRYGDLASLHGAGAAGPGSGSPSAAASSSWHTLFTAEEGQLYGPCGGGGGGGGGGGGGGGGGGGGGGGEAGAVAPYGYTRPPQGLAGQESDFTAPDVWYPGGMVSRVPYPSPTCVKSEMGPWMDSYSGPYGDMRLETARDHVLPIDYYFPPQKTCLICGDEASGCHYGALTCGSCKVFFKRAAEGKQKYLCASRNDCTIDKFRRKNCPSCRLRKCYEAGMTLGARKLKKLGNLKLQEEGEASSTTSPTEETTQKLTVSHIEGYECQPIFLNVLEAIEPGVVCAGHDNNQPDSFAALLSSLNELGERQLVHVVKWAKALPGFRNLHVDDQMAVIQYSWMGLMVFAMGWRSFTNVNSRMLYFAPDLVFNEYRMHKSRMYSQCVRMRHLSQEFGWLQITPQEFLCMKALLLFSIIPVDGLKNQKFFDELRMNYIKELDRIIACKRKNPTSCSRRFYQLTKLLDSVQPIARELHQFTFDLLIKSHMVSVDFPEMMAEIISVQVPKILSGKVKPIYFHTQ

Regarding `CC(=O)NC1(c2cccc(F)c2)CCN(CC[C@@]2(c3ccc(Cl)c(Cl)c3)CN(c3ccccc3)C(=O)CO2)CC1`, the result in test [1], in test [3], in [4], in [5] and in test [7] was inactive. Further, the Potency entry in test [2], in [6], in [8] and in [13] was “inactive” each time. Further, the Potency in test [9] is 43.4 µM (active); in test [10], 54.6 µM (active); in test [11], 48.7 µM (active); in test [12], 39 µM (active).

Take `CCCCCCCCC(CCCCCC)C(=O)O` (centres undefined): the molecule was classed as inactive in [1], in test [3], in test [4], in [5] and in test [7]. Besides, the Potency result in test [2], in test [8], in test [9], in test [11], in test [12] and in test [13] was “inactive” in each case. Further, the Potency in [14] was 38.9 µM (active).

Turning to `NCCNCCO`, the call in test [1], in test [3], in test [4], in test [5] and in [7] was inactive. Further, the Potency entry in [2], in test [8], in [15], in [14], in [16] and in [9] was “inactive” throughout. In addition, the Potency entry in test [10], in test [11], in test [12] and in test [13] was “inactive” throughout.

Consider `c1cc(N(CC2CO2)CC2CO2)ccc1Cc1ccc(N(CC2CO2)CC2CO2)cc1` (centres undefined), for which the result in test [1], in test [3], in test [4], in test [5], in [7] and in [17] was inactive. The Potency entry in test [2], in test [6], in [8] and in test [13] was “inactive” each time. In addition, the Potency in [9] was 3.44 µM (active); in [10] it was 0.0611 µM (active); in [11], 1.93 µM (active); in [12], 54.9 µM (active); in test [18], 27.3 µM (active).

In the case of `C1C[C@@H]2[C@H]3CC[C@H](C3)[C@@H]2C1`, the molecule was called inactive in test [1], in test [3], in test [4], in test [5] and in test [7]. In addition, the Potency entry in [2], in test [8], in test [10], in test [12] and in [13] was “inactive” throughout.

In the case of `C=C1CCC2CC1C2(C)C` (centres undefined), the outcome in test [1], in test [3], in test [4], in [5] and in test [7] was inactive. The Potency entry in test [2], in [6], in test [8], in test [9], in test [10] and in [11] was “inactive” throughout. Moreover, the Potency entry in test [12] and in test [13] was “inactive” each time.

Take `CCN(CC)CCNC(=O)COc1ccc(OC)cc1`: the molecule was classed as inactive in [1], in test [3], in test [4], in test [5] and in [7]. Moreover, the Potency entry in test [2], in test [8], in test [15], in test [14], in test [16] and in test [9] was “inactive” in each case. Besides, the Potency result in test [10], in test [11], in test [12] and in test [13] was “inactive” throughout.

`O=C1c2ccccc2C(=O)C1c1ccc(Br)cc1`: the result in test [1], in [3], in test [4], in test [5], in [7] and in test [17] was inactive. Further, the Potency entry in [2], in test [6], in test [8], in [9], in [11] and in [12] was “inactive” each time. Moreover, the Potency entry in test [19], in test [13] and in [18] was “inactive” each time.

Consider `CN(C(=O)CN(CCO)CC(=O)N(C)C(C)(C)Cc1ccccc1)C(C)(C)Cc1ccccc1`, for which the fluorescence, % of fluorescein in [1] is 0.0843% [at 18.6 µM]. The fluorescence, % of fluorescent control was 0.0268% [at 18.6 µM] in [2], 0% [at 18.6 µM] in test [4] and 0.0182% [at 18.6 µM] in [8]. For the same molecule, the activity change in test [3] is -0.0126% [at 18.6 µM]. The fluorescence, % of Rose Bengal in test [5] is 0.844% [at 18.6 µM]. Besides, the fluorescence, % of fluorescein control in test [7] is 0.0894% [at 18.6 µM]. The Potency entry in test [15], in test [14], in test [16] and in [13] was “inactive” in each case.
